From PubChem BioAssay (NCI)
Where “and” joins values, the source holds several entries; their conditions need not be identical. Equal values may be shown once. About 83,000 compounds went through this panel and 20% of them were active in at least one assay; those are over-represented in the sample as a whole.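 Single-concentration screen, 48 h exposure, 96-well plates. Endpoint: percent growth. Below 10 = active.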 Calls of active or inactive are those of the source.

These compounds were tested on MCF7 breast (assay: NCI-60 one-dose screen, 48 h (100 = growth as untreated, 0 = no growth, -100 = all killed)). Conditions: 10 µM unless noted.
For `N#CC1(C#N)C2CCCCC23OC(=N)C1(C#N)C(c1ccccc1)O3` (centres undefined), the growth was -47% [100 µM] (active). `N#C/C=C1\C=CC(O)C(O)C1OC1OC(CO)C(O)C(O)C1O` (centres undefined) was tested, and the growth was 92.7% [100 µM] (inactive) and 74.4% [100 µM] (inactive). With `COc1ccc(N=C(C)C(C)=Nc2ccc(OC)cc2)cc1` the growth was 38.9% [100 µM] (inactive) and 11.1% [100 µM] (inactive). For `O=C(Cc1nc2ccc(C(=O)c3ccccc3)cc2[nH]c1=O)C(=O)Nc1ccccc1[N+](=O)[O-]`, the growth was 27.4% [100 µM] (inactive) and 4.17% [100 µM] (active). With `COC(=O)/C=C\C(C#N)(C#N)N=Cc1ccsc1` the growth was -73.8% [100 µM] (active) and -39.1% [100 µM] (active). `COc1cc2oc3c(c(=O)c2c(O)c1/C=C/C(C)C)CCC(C)(C)Oc1cc(O)ccc1-3` was tested, and the growth was -61% [100 µM] (active) and -100% [100 µM] (active). With `COc1ccc2cc1Oc1ccc(cc1)C[C@@H]1c3cc(c(OC)cc3CCN1C)Oc1c(OC)c(OC)cc3c1[C@H](C2)N(C)CC3` the growth was 35.9% [100 µM] (inactive) and -90.5% [100 µM] (active). In the case of `C=C1C(=O)OC2/C=C(\CO)CC/C=C(\CO)CC(OC(=O)C(C)C)C12` (centres undefined), the growth is reported as -82.7% [100 µM] (active) and -70% [100 µM] (active). With `CC1=CC(=O)c2ccc(C)cc2C1=O` the growth was -70.7% [100 µM] (active) and -100% [100 µM] (active). `COC(=O)C1=CO[C@@H](OC2OC(CO)C(O)C(O)C2O)[C@H]2[C@@H](C)[C@@H](O)[C@@H](O)[C@@H]12` (some centres undefined) was tested, and the growth was 95.3% [100 µM] (inactive) and 91.8% [100 µM] (inactive). In the case of `COc1c(OC)c(OC)c2c(c1OC)c(=O)c1ccccc1n2C`, the growth is reported as 65.5% [100 µM] (inactive) and -50% [100 µM] (active). In the case of `CSc1nc(Br)nc2ncn(C3CC(Oc4ccc(C)cc4)C(COc4ccc(C)cc4)O3)c12` (centres undefined), the growth is reported as 64.8% [100 µM] (inactive) and -36.2% [100 µM] (active). In the case of `Cc1ccc2c(/C=C/c3ccc(N(C)C)cc3)ccc(C(C)C)cc1-2`, the growth is reported as 57.7% [100 µM] (inactive) and 75.6% [100 µM] (inactive). `NNc1[nH]c(=S)[nH]c1C(N)=O` was tested, and the growth was 98.4% [100 µM] (inactive) and 70.9% [100 µM] (inactive). `O=C1c2ccccc2-c2c1c1ccccc1c(=O)n2-c1cccnc1` was tested, and the growth was 21.1% [100 µM] (inactive) and 3.24% [100 µM] (active). `C[C@@H]1C[C@](O)([C@@H](C)Cl)C(=O)O[C@@H]2CCN3CC=C(COC(=O)[C@]1(C)O)[C@H]23` was tested, and the growth was 82.2% [100 µM] (inactive) and 71.5% [100 µM] (inactive). For `O=C1CC(c2ccccc2)NCCCCN2CC(CN1)C(C(O)c1ccccc1)C2=O` (centres undefined), the growth was 97.3% [100 µM] (inactive) and 76% [100 µM] (inactive). For `CC(C)=CCc1c(OC(=O)c2c(C)cc(O)cc2O)cc(CO)c(CO)c1O`, the growth was -58.6% [100 µM] (active) and -100% [100 µM] (active). With `C=C1C(=O)O[C@@H]2C[C@@]3(C)CC(=O)C=C(C)[C@@H]3C[C@H]12` the growth was -74.2% [100 µM] (active) and -78.3% [100 µM] (active). `COc1ccc2c(=O)c(-c3cc4c(cc3OC)OCO4)coc2c1` was tested, and the growth was 74% [100 µM] (inactive) and 47.3% [100 µM] (inactive). With `CCO/C=N\C1=C(C#N)SC2=N/C(=C\c3ccc(OC)cc3)C(=O)N21` the growth was 59.2% [100 µM] (inactive) and 48.6% [100 µM] (inactive). In the case of `CC1CC(C(=O)OC2OC(COC3OC(CO)C(OC4OC(C)C(O)C(O)C4O)C(O)C3O)C(O)C(O)C2O)C2CCC3(C)C(=CCC4(C)C3CCC3C(C)(CO)C(O)C(O)CC34C)C2C1C` (centres undefined), the growth is reported as -87.6% [100 µM] (active) and -100% [100 µM] (active). `Cc1ccc(NC(=O)/C(Cc2cc(=O)oc3cc(O)ccc23)=N\NC(C)(C)C)cc1C` was tested, and the growth was 117% [100 µM] (inactive) and 97.1% [100 µM] (inactive). With `Cc1cc(S(=O)(=O)O)c(NC(=O)c2oc3cc(O)ccc3c(=O)c2C)cc1Cl` the growth was 100% [100 µM] (inactive) and 86.3% [100 µM] (inactive). In the case of `Cc1cc2nn(C3CCCO3)nc2cc1C` (centres undefined), the growth is reported as 79.7% [100 µM] (inactive) and 92.9% [100 µM] (inactive). `Cc1cc(N(CCC#N)CCC#N)ccc1/C=N/NC(=O)c1cc(Cl)ccc1O` was tested, and the growth was 43.8% [100 µM] (inactive) and 13.1% [100 µM] (inactive). In the case of `COc1cc([C@H]2OC[C@@H]3C(c4cc(OC)c5c(c4)OCO5)OC[C@H]23)cc(OC)c1OC` (some centres undefined), the growth is reported as 67.2% [100 µM] (inactive) and 7.31% [100 µM] (active). With `CC(C)(C)c1cc(C2COC(=O)COCCOCC(=O)OCCOCCO2)cc(C(C)(C)C)c1O` (centres undefined) the growth was 70.6% [100 µM] (inactive) and 74.1% [100 µM] (inactive). For `COc1cc([C@H]2OC[C@H]3[C@@H]2CO[C@@H]3c2cc(OC)c3c(c2)OCO3)cc(OC)c1OC`, the growth was 18.5% [100 µM] (inactive) and 2.61% [100 µM] (active). `CCC(c1ccc(N(C)C)cc1)C1NC(=S)NC1=O` (centres undefined) was tested, and the growth was 37.9% [100 µM] (inactive) and 10.5% [100 µM] (inactive). In the case of `CNC(=S)c1nnsc1N`, the growth is reported as 19% [100 µM] (inactive) and 0.417% [100 µM] (active). `COc1cc(C)c2c(c1C=O)Oc1c(c(C)c(O)c3c1C(O)OC3=O)OC2=O` (centres undefined) was tested, and the growth was 1.49% [100 µM] (active) and 87.3% [100 µM] (inactive). For `COc1ccc(-c2nc3ccccc3c(=S)n2OC(C)=O)cc1`, the growth was 8.58% [25 µM] (active) and -23% [25 µM] (active). In the case of `C[C@]12CC[C@@H]3c4ccc(OS(N)(=O)=O)cc4CC[C@H]3[C@@H]1CCC2=O`, the growth is reported as 15.4% [100 µM] (inactive) and 44.8% [100 µM] (inactive). In the case of `COc1ccc2c(c1)N(C(C)=O)CN1C(=O)CCC21` (centres undefined), the growth is reported as 86.1% [100 µM] (inactive) and 85.1% [100 µM] (inactive). With `CC(C)CCCC(C)[C@H]1CC[C@H]2[C@@H]3CC[C@H]4C[C@@H](CCC=C(c5cc(Cl)c(O)c(C(=O)O)c5)c5cc(Cl)c(O)c(C(=O)O)c5)CC[C@]4(C)[C@H]3CC[C@]12C` (some centres undefined) (tested in a mixture with another compound) the growth was 97.3% [50 µM] (inactive). `Fc1ccc(Nc2nc(Cl)c3[nH]cnc3n2)cc1Cl` was tested, and the growth was 53.5% [100 µM] (inactive) and 7.87% [100 µM] (active). `CC1=C2NCN(C)N=C2C(C#N)(C#N)C1(C#N)C#N` was tested, and the growth was -60.6% [100 µM] (active) and -73.1% [100 µM] (active). For `C=CC(COC(=O)C(C)(C)OC(C)=O)c1ccc(OC(=O)C(C)C)c(OC)c1` (centres undefined), the growth was -68.4% [100 µM] (active) and -69% [100 µM] (active).
